# Test results as given in PubChem BioAssay (NCATS).
# “And” between values parts separate entries of the source, which are not always exact repeats. Identical values can stand only once. Results filed as inconclusive are left out. The source made the active and inactive calls. Unless noted, calls come from the whole dose curve; as a rule, active = well fitted curve in the direction sought with a large enough effect; inconclusive = small, poorly fitted or top-dose-only effect, or another doubt; inactive = no such curve, though single readings can be large; an effect the other way counts as inactive or inconclusive.
# Experiments:
# [1] = qHTS Assay for Lipid Storage Modulators (AID 1519; calls by dose curve; for activity change, negative = inhibition: % is set by controls: 0 for no effect and ±100 for the full control effect); details: Drosophila S3 cells, BODIPY lipid droplet/cell ratio, laser cytometry, cells loaded with oleic acid
# How it was run: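 Cells seeded at 5,000 per well were treated with compounds over a concentration series and loaded with oleic acid (400 uM, as added). Lipid droplet fluorescence (488 nm excitation, 500-530 nm channel) was read by laser-scanning cytometry and normalized to 20 uM Triacsin C.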
# [2] = biological target: Alpha-galactosidase A (Homo sapiens) (UniProt P06280); assay: Counterscreen for Glucocerebrosidase Inhibitors: qHTS Assay for Human alpha-Galactosidase at pH 4.5 (AID 992); details: purified enzyme, fluorogenic substrate; series mostly up to 76.9 µM; note: 0% is about no effect
# Alpha-galactosidase A (Homo sapiens), sequence (P06280 whole entry, looked up): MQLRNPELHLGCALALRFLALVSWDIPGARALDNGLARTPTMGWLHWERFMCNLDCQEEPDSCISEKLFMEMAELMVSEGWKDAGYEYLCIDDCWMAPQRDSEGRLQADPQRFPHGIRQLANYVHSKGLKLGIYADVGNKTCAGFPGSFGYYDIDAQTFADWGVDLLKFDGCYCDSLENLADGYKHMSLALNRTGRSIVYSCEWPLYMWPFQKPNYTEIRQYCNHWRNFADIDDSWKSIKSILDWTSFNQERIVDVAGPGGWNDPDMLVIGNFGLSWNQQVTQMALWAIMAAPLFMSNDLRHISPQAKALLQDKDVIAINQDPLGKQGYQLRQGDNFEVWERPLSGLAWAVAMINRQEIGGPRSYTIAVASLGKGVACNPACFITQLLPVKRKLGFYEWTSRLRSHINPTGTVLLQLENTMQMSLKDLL
# How it was run: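 Each compound is preincubated briefly with 2 nM enzyme before substrate addition (80 uM); plates then sit 20 min at ambient temperature, are quenched with 1M NaOH/1M glycine, and read fluorometrically.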
# [3] = biological target: alpha-glucosidase (Oryza sativa, rice) (UniProt Q653V4); assay: Counterscreen for Glucocerebrosidase Inhibitors: qHTS Assay for Rice alpha-Glucosidase at pH 5.0 (AID 997); details: rice alpha-glucosidase enzyme activity; series mostly up to 76.9 µM;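 note: 0% = full activity with enzyme and -100% = basal without enzyme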
# How it was run: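 Endpoint fluorogenic assay at pH 5.0: compounds (0.7 nM to 77 uM) titrated against 4 nM rice enzyme and 400 uM 4-MU-alpha-glucoside for 20 min at room temperature; NaOH/glycine stop, read ex 365/em 440 nm, Hill-fitted AC50.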
# [4] = Validation of Assay for Modulators of Lamin A Splicing (AID 1459; active = well fitted curve in the direction sought with a large enough effect in the signal ratio; the % refers to the signal ratio;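 note: cells exposed to compound for two days before reading; 0% is about no effect; ratio rise marks activators and ratio drop marks inhibitors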); details: Lamin A splicing dual RFP/GFP fluorescence reporter; series mostly up to 9.22 µM
# How it was run: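 Splicing correction read as GFP (500-530 nm) over DsRed2 (575-640 nm) object intensity after 48 h compound exposure of reporter HeLa S3 clones (600 cells/well, 2% FBS medium); ancitabine and cycloheximide titrations, 0.5% DMSO as vehicle.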
# [5] = biological target: DNA repair nuclease/redox regulator APEX1 (Homo sapiens) (UniProt P27695); assay: qHTS Validation Assay for Inhibitors of the Human Apurinic/apyrimidinic Endonuclease 1 (APE1) (AID 1705; note: potency is the fitted concentration of half-maximal effect;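 for activity change, negative = inhibition: TAMRA fluorescence gain over two minutes as APE1 cuts a quenched THF abasic duplex; % is set by controls: 0 for no effect and ±100 for the full control effect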); details: purified APE1 endonuclease activity, fluorescence, titration; series mostly up to 57.1 µM
# DNA repair nuclease/redox regulator APEX1 (Homo sapiens), sequence (P27695 whole entry, looked up): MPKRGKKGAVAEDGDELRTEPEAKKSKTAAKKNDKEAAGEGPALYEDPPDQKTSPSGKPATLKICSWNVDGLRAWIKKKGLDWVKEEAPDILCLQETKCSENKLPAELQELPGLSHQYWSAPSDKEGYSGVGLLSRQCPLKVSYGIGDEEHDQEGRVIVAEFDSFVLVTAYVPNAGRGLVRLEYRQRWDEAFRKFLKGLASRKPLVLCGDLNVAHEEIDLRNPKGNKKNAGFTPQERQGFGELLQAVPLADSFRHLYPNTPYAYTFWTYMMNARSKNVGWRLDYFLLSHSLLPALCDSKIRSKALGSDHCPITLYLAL
# How it was run: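 Activity read as rising fluorescence (598 nm emission, 525 nm excitation) from incision of a TAMRA/BHQ-2 duplex carrying a THF abasic site (50 nM). Compound and enzyme sat 15 min at RT before substrate start; signal change between first and third 60-s reads.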
# [6] = Counterscreen for APE1 Inhibitors: Fluorescent Dye Displacement Validation Assay (AID 1707); details: fluorescent dye displacement from DNA; series mostly up to 57.1 µM;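 note: plate controls were ThO with dsDNA and no compound for no effect and ThO without dsDNA for full effect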
# How it was run: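 Loss of Thiazole Orange fluorescence marks promiscuous DNA binders. The dye (250 nM) is mixed with 50 nM abasic-site dsDNA in pH7.5 Tris buffer containing MgCl2, then compounds are added and emission is read once.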
# [7] = biological target: Endonuclease 4 (Escherichia coli (strain K12)) (UniProt P0A6C1); assay: Counterscreen for APE1 Inhibitors: qHTS Validation Assay for Inhibitors of Endonuclease IV (AID 1708); note: % is set by controls: 0 for no effect and ±100 for the full control effect; details: E. coli endonuclease IV, DNA cleavage fluorescence; series mostly up to 57.1 µM
# How it was run: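 Conditions: 2 nM enzyme, 50 nM TAMRA/BHQ-2 substrate, pH 7.5 Tris buffer with 2 mM MgCl2, RT. Compound preincubation 15 min; readout three fluorescence reads 60 s apart, third-minus-first.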
# [8] = qHTS for differential inhibitors of proliferation of Plasmodium falciparum line 7G8 (AID 1815); details: Plasmodium falciparum 7G8 proliferation inhibition; series mostly up to 28.7 µM;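 note: parasite growth measured after three days of incubation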; note: potency is the fitted concentration of half-maximal effect;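 for activity change, negative = inhibition: plate controls were vehicle wells for no effect and reference inhibitor wells for full effect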
# [9] = qHTS for differential inhibitors of proliferation of Plasmodium falciparum line GB4 (AID 1816); details: Potency: Plasmodium falciparum GB4 proliferation inhibition; series mostly up to 28.7 µM;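 note: parasite growth measured after 72 h incubation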; note: potency is the fitted concentration of half-maximal effect;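 for activity change, negative = inhibition: 0% = vehicle DMSO and -100% = reference inhibitor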
# [10] = qHTS for differential inhibitors of proliferation of Plasmodium falciparum line 3D7 (AID 1876); note: potency is the fitted concentration of half-maximal effect; details: P. falciparum 3D7 proliferation inhibition; series mostly up to 28.7 µM
# [11] = qHTS for differential inhibitors of proliferation of Plasmodium falciparum line D10 (AID 1877); details: series mostly up to 28.7 µM;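 note: parasites grown with compound for 72 h before DNA staining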; note: potency is the fitted concentration of half-maximal effect;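 for activity change, negative = inhibition: plate controls were vehicle wells for no effect and reference inhibitor wells for full effect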
# [12] = qHTS for differential inhibitors of proliferation of Plasmodium falciparum line Dd2 (AID 1882); details: Potency: Plasmodium falciparum Dd2 proliferation inhibition; series mostly up to 28.7 µM;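 note: plate controls were DMSO vehicle for no effect and 0.29 µM artemisinin for full effect; nearly all actives have a fitted effect of over 65% in size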
# How it was run: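 SYBR Green DNA fluorescence (ex 485, em 535 nm) after overnight lysis quantifies parasite growth; compound exposure lasted 72 h at 37 C on infected red cells at 2.5% hematocrit, 0.3% parasitemia (final). Artemisinin 0.29 uM and vehicle wells define normalization.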
# [13] = qHTS for differential inhibitors of proliferation of Plasmodium falciparum line W2 (AID 1883); details: Potency: Plasmodium falciparum W2 proliferation inhibition; series mostly up to 28.7 µM;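 note: parasites grown with compound for 72 h before lysis and staining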; note: potency is the fitted concentration of half-maximal effect;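 for activity change, negative = inhibition: 0% = vehicle wells and -100% = control inhibitor wells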
# [14] = qHTS for differential inhibitors of proliferation of Plasmodium falciparum line HB3 (AID 1886); details: Potency: Plasmodium falciparum HB3 proliferation inhibition; series mostly up to 28.7 µM;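 note: parasites grown with compound for 72 h before SYBR Green readout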; note: potency is the fitted concentration of half-maximal effect;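 for activity change, negative = inhibition: plate controls were vehicle for no effect and reference inhibitor for full effect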
# [15] = qHTS Assay for Modulators of Human Peripheral Myelin Protein 22 (PMP22) Expression/Activity (AID 1967; active = well fitted curve in the direction sought with a large enough effect in the signal ratio; the % refers to the signal ratio;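 note: 0% = untreated cells and 100% end not stated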); details: Cell-based PMP22 reporter, dual-color luciferase ratio, 0% = compound-free control cells, mouse Pmp22 promoter in mouse Schwann cells; series mostly up to 115 µM
# How it was run: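 Readout is the corrected green/red luminescence ratio after 24 h compound exposure, normalised to untreated cells (0%). Engineered MSC80 mouse Schwann cells express green luciferase from the mouse Pmp22 promoter and red luciferase from EF-alpha as internal control.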
# [16] = measured here: cell count channel max response
# [17] = measured here: lipid channel max response
structure (smiles),measurement,setting,value
CC(C)(Oc1ccc(Cl)cc1)C(=O)O,"activity change, negative = inhibition",[1]; at 25.7 µM (top of the series),-1.74% (inactive)
same,max response,[1]; [16],1.11%
same,max response,[1]; [17],-1.85%
C[C@H](O)C(=O)Nc1c(I)c(C(=O)NC(CO)CO)c(I)c(C(=O)NC(CO)CO)c1I,"activity change, negative = inhibition",[1]; at 25.7 µM (top of the series),-3.5% (inactive)
same,max response,[1]; [16],-8.47%
same,max response,[1]; [17],-9.62%
CCn1cc(C(=O)O)c(=O)c2cnc(N3CCCC3)nc21,"activity change, negative = inhibition",[1]; at 25.7 µM (top of the series),-3.05% (inactive)
same,max response,[1]; [16],-11.9%
same,max response,[1]; [17],-16.2%
O=C(OCC(O)CO)c1ccccc1Nc1ccnc2cc(Cl)ccc12 (configuration not stated),"activity change, negative = inhibition",[1]; at 57.5 µM (top of the series),0.748% (inactive)
same,max response,[1]; [16],5.57%
same,max response,[1]; [17],7.83%
COc1c(C)c2c(c(O)c1C/C=C(\C)CCC(=O)O)C(=O)OC2,"activity change, negative = inhibition",[1]; at 25.7 µM (top of the series),-1.1% (inactive)
same,max response,[1]; [16],6.28%
same,max response,[1]; [17],5.14%
NCCc1ccn[nH]1,"activity change, negative = inhibition",[1]; at 25.7 µM (top of the series),-0.85% (inactive)
same,max response,[1]; [16],12.5%
same,max response,[1]; [17],11.2%
C/C=C/c1ccc(OC)cc1,"activity change, negative = inhibition",[1]; at 57.5 µM (top of the series),9.09% (inactive)
same,max response,[1]; [16],9.56%
same,max response,[1]; [17],22.7%
N[C@@H](Cc1cnc[nH]1)C(=O)O,outcome,[2],inactive
same,outcome,[3],inactive
same,outcome,[4],inactive
same,"activity change, negative = inhibition",[1]; at 57.5 µM (top of the series),2.39% (inactive)
same,max response,[1]; [16],-24.8%
same,max response,[1]; [17],-24.4%
same,Potency,[5],inactive
same,outcome,[6],inactive
same,outcome,[7],inactive
same,Potency,[8],inactive
same,Potency,[9],inactive
same,Potency,[10],inactive
same,Potency,[11],inactive
same,Potency,[12],inactive
same,Potency,[13],inactive
same,Potency,[14],inactive
same,outcome,[15],inactive
CC(=O)c1ccc2c(c1)N(CCCN1CCC(CCO)CC1)c1ccccc1S2,"activity change, negative = inhibition",[1]; at 25.7 µM (top of the series),-1.72% (inactive)
same,max response,[1]; [16],-5%
same,max response,[1]; [17],-2.93%
CCN1CCC[C@H]1CNC(=O)c1c(OC)ccc(Br)c1OC,"activity change, negative = inhibition",[1]; at 25.7 µM (top of the series),-6.61% (inactive)
same,max response,[1]; [16],-13.5%
same,max response,[1]; [17],-15.4%
CCCn1c(=O)[nH]c(=O)c2[nH]cnc21,outcome,[2],inactive
same,outcome,[3],inactive
same,outcome,[4],inactive
same,"activity change, negative = inhibition",[1]; at 57.5 µM (top of the series),-0.904% (inactive)
same,max response,[1]; [16],29.5%
same,max response,[1]; [17],25.8%
same,Potency,[5],inactive
same,outcome,[6],inactive
same,outcome,[7],inactive
same,Potency,[8],inactive
same,Potency,[9],inactive
same,Potency,[10],inactive
same,Potency,[11],inactive
same,Potency,[12],inactive
same,Potency,[13],inactive
same,Potency,[14],inactive
same,outcome,[15],inactive
O=C(O)c1cc2cc(Cc3cccnc3)ccc2o1,outcome,[2],inactive
same,outcome,[3],inactive
same,outcome,[4],inactive
same,Potency,[5],inactive
same,outcome,[6],inactive
same,outcome,[7],inactive
same,Potency,[8],inactive
same,Potency,[9],inactive
same,Potency,[10],inactive
same,Potency,[11],inactive
same,Potency,[12],inactive
same,Potency,[13],inactive
same,Potency,[14],inactive
same,outcome,[15],inactive
Cc1cccc(C)c1NC(=O)CN1CCN(CCCC(c2ccc(F)cc2)c2ccc(F)cc2)CC1,"activity change, negative = inhibition",[1]; at 25.7 µM (top of the series),-4.87% (inactive)
same,max response,[1]; [16],-22.3%
same,max response,[1]; [17],-28.7%
CCN(CC)CCOC(=O)C(c1ccccc1)C1CCCCC1 (configuration not stated),"activity change, negative = inhibition",[1]; at 57.5 µM (top of the series),-0.866% (inactive)
same,max response,[1]; [16],11.2%
same,max response,[1]; [17],13.6%
CCCCOc1ccc(OCCCN2CCOCC2)cc1,"activity change, negative = inhibition",[1]; at 25.7 µM (top of the series),-0.243% (inactive)
same,max response,[1]; [16],-13.4%
same,max response,[1]; [17],-13.4%
CN(C)CCCOc1nn(Cc2ccccc2)c2ccccc12,"activity change, negative = inhibition",[1]; at 25.7 µM (top of the series),-3.69% (inactive)
same,max response,[1]; [16],1.49%
same,max response,[1]; [17],-2.83%
CCOc1ccc(Cc2nccc3cc(OCC)c(OCC)cc23)cc1OCC,"activity change, negative = inhibition",[1]; at 57.5 µM (top of the series),-21.1% (inactive)
same,max response,[1]; [16],-4.38%
same,max response,[1]; [17],-26.4%
CN1C2CCC1CC(OC(=O)c1c[nH]c3ccccc13)C2 (configuration not stated),outcome,[4],inactive
same,"activity change, negative = inhibition",[1]; at 57.5 µM (top of the series),1.19% (inactive)
same,max response,[1]; [16],10.2%
same,max response,[1]; [17],11.1%
same,Potency,[5],39.8 µM (active)
same,outcome,[6],inactive
same,outcome,[7],inactive
same,Potency,[8],7.08 µM (active)
same,Potency,[9],11.2 µM (active)
same,Potency,[10],10 µM (active)
same,Potency,[11],11.2 µM (active)
same,Potency,[13],8.91 µM (active)
same,outcome,[15],inactive
CC(CCc1ccccc1)NCC(O)c1ccc(O)c(C(N)=O)c1 (configuration not stated),outcome,[4],inactive
same,"activity change, negative = inhibition",[1]; at 57.5 µM (top of the series),1.59% (inactive) and 2.63% (inactive)
same,max response,[1]; [16],0.538% and 18.3%
same,max response,[1]; [17],3.22% and 11.8%
same,Potency,[5],inactive
same,outcome,[6],inactive
same,outcome,[7],inactive
same,Potency,[8],7.94 µM (active)
same,Potency,[9],10 µM (active)
same,Potency,[10],10 µM (active)
same,Potency,[11],12.6 µM (active)
same,Potency,[13],8.91 µM (active)
same,Potency,[14],12.6 µM (active)
same,outcome,[15],inactive
